From PubChem BioAssay (Tox21)
Records with an inconclusive call do not appear. Calls of active or inactive are those of the source. Unless noted, calls follow the shape of the dose curve; as a rule, active = well fitted curve in the direction sought with a large enough effect in the repeat runs; inconclusive = weak or mixed curves; inactive = no such curve, though single readings can be large; an effect the other way counts as inactive or inconclusive.

How the values were obtained:
[1] = qHTS assay to identify small molecule antagonists of the estrogen related receptor (ERR) signaling pathway from Tox21 library - cell viability counter screen (AID 1224834); also: nearly all actives have a fitted effect of over 30% in size
How it was run: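 ERR reporter cells were plated 6 h before compound addition, then exposed to test compounds in DMSO for 17.5 h at 37 C. Viability was read as CellTiter-Fluor fluorescence after a 30-minute incubation at 37 C.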

[2] = target: Luciferin 4-monooxygenase (Photinus pyralis) (UniProt P08659); assay: qHTS assay to identify small molecule inhibitors of firefly luciferase (AID 1224835); also: nearly all actives have a fitted effect of over 25% in size
Chain of Luciferin 4-monooxygenase (Photinus pyralis) (P08659 whole entry, looked up): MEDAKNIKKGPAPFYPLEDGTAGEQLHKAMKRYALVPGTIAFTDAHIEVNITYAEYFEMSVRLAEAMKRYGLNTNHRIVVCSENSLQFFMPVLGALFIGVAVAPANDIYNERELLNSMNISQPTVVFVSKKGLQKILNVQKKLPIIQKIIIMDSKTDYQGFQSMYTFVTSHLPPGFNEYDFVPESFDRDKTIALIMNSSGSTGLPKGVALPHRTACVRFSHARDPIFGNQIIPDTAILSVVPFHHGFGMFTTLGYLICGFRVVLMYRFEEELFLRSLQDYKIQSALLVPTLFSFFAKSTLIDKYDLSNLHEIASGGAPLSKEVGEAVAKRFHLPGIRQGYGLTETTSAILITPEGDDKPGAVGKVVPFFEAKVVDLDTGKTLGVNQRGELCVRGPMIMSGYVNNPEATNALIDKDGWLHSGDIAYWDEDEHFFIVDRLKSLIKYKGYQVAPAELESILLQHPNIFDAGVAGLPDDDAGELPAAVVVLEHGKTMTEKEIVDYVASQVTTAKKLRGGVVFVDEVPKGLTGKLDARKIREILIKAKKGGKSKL
How it was run: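 Inhibition of purified Photinus luciferase is measured by luminescence. Substrate levels (D-luciferin, ATP) sit at their KM values. Each compound is tested in a concentration series.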

[3] = qHTS assay to identify small molecule agonists of the constitutive androstane receptor (CAR) signaling pathway - cell viability counter screen (AID 1224836); also: nearly all actives have a fitted effect of over 45% in size
How it was run: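 Double-stable HepG2 hepatoma cells (hCAR plus CYP2B6-2.2kb) are treated for 23 h at 37 C with test compounds in 15-point concentration series. PK11195 at 0.75 uM final is co-added. Cell viability is quantified by CellTiter-Fluor.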

[4] = qHTS assay to identify small molecule antagonists of the constitutive androstane receptor (CAR) signaling pathway - cell viability counter screen (AID 1224837); also: nearly all actives have a fitted effect of over 45% in size
How it was run: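 HepG2 cells stably expressing hCAR and a CYP2B6-2.2kb reporter were plated and pre-incubated 4 hr at 37 C/5% CO2, then given compounds at 15 concentrations plus 50 nM CITCO (final). After 23 hr, viability was read by CellTiter-Fluor fluorescence.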

[5] = qHTS assay to identify small molecule antagonists of the estrogen related receptor signaling pathway with the pleiotropic PPARgamma coactivator (PGC) from Tox21 10K library - cell viability counter screen (AID 1224840; active = well fitted cell-killing curve with a large enough effect in the repeat runs, not every such curve was filed as active; also: nearly all actives have a fitted effect of over 40% in size)
How it was run: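 PGC/ERR cells were seeded at 2,000 cells/well and left 6 hours at 37 C/5% CO2 before pin-tool addition of compounds in DMSO. After 17.5 hours at 37 C, CellTiter-Fluor was added and fluorescence read 30 minutes later.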

[6] = target: Thyrotropin receptor (Homo sapiens) (UniProt P16473); assay: qHTS assay to identify small molecule agonists of the thyroid stimulating hormone receptor (TSHR) signaling pathway (AID 1224843; calls by dose curve; also: nearly all actives have a fitted effect of over 45% in size)
Chain of Thyrotropin receptor (Homo sapiens) (P16473 whole entry, looked up): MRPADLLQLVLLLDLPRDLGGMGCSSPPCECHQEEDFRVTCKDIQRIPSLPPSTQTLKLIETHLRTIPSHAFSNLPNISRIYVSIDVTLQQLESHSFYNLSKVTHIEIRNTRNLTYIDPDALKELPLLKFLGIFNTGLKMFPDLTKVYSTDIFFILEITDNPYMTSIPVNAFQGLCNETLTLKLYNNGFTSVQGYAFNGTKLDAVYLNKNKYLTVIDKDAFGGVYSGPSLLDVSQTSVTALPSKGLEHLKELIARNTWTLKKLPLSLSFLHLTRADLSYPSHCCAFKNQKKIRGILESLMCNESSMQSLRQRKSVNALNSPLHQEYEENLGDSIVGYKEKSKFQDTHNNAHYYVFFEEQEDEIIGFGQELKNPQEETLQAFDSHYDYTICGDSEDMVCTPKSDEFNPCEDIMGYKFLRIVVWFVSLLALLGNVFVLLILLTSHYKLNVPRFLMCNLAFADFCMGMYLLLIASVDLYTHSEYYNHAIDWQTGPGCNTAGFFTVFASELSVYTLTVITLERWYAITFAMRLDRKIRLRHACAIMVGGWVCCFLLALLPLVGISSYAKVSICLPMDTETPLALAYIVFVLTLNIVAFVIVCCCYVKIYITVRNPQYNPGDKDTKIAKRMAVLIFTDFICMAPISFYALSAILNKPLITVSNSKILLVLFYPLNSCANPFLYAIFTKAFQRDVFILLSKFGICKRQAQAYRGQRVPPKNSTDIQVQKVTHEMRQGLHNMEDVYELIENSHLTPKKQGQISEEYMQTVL
How it was run: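 Screening of the Tox21 10K collection used HEK293 cells engineered with TSHR at 800 cells per well. After a 30-min room-temperature compound exposure, HTRF cAMP reagents were added and fluorescence recorded 1 h later.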

[7] = qHTS assay to identify small molecule agonists of the hypoxia (HIF-1) signaling pathway - cell viability counter screen (AID 1224844; calls by dose curve; also: nearly all actives have a fitted effect of over 50% in size)
How it was run: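 HRE-bla ME-180 cells in medium with 0.5% dialyzed FBS were preincubated 5 hrs at 37C, exposed to compounds for 17 hrs, then viability was read as CellTiter-Glo luminescence after 30 min at room temperature, in the reporter wells.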

[8] = qHTS assay to identify small molecule agonists of H2AX (AID 1224845; active = well fitted activation curve with a large enough effect in the signal ratio in the repeat runs, not every such curve was filed as active; the % refers to the signal ratio)
How it was run: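 Phospho-H2AX Ser139 measured by HTRF (ex 320 nm; em 665 and 620 nm) after 24 hr antibody incubation. Compounds, 15 concentrations, 0.76% DMSO, were applied to CHO-K1 cells for 3hr at 37C before lysis.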

[9] = qHTS assay to identify small molecule agonists of H2AX - cell viability counter screen (AID 1224847; calls by dose curve;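 also: wild-type CHO-K1 cells; top concentration of the series differs between compounds; nearly all actives have a fitted effect of over 30% in size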)
How it was run: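 For this counter screen, overnight-attached CHO-K1 cells received test compounds (15 concentrations, 0.76% DMSO final); 3 hr later at 37C, CellTiter-Glo reagent was added and luminescence recorded after 30 min at room temperature.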

[10] = qHTS RealTime-Glo MT Cell Viability Assay in HepG2 cells - 24 hour (AID 1224867); also: nearly all actives have a fitted effect of over 50% in size
How it was run: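 qHTS, HepG2, 600 cells/well, RealTime-Glo (NanoLuc + prosubstrate) added with cells; 5 h preincubation; DMSO compound addition; 37 C; luminescence at 0/8/16/24/32/40 h.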

[11] = qHTS RealTime-Glo MT Cell Viability Assay in HEK293 cells - 32 hour (AID 1224868); also: top concentration of the series differs between compounds; nearly all actives have a fitted effect of over 50% in size
How it was run: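 Assay medium contained NanoLuc luciferase plus cell-permeant prosubstrate, added with HEK293 cells at 600 cells/well. After 5 h at 37 C/5% CO2 compounds were added; plates stayed at 37 C for 40 h with serial luminescence reads.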

[12] = A CellTox Green Cytotoxicity Assay to monitor cytotoxicity in HEK293 cells - 0 hour (AID 1224869); also: nearly all actives have a fitted effect of over 50% in size
How it was run: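 HEK293 cells premixed with CellTox Green dye were seeded at 600 cells/well and left 5 h at 37 C/5% CO2 before pin transfer of 23 nL compound in DMSO. Fluorescence from dye bound to dead-cell DNA was read during 40 h treatment.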

[13] = target: Nuclear receptor subfamily 1 group I member 3 (Homo sapiens) (UniProt Q14994); assay: qHTS assay to identify small molecule antagonists of the constitutive androstane receptor (CAR) signaling pathway (AID 1224838); also: nearly all actives have a fitted effect of over 40% in size
Chain of Nuclear receptor subfamily 1 group I member 3 (Homo sapiens) (Q14994 whole entry, looked up): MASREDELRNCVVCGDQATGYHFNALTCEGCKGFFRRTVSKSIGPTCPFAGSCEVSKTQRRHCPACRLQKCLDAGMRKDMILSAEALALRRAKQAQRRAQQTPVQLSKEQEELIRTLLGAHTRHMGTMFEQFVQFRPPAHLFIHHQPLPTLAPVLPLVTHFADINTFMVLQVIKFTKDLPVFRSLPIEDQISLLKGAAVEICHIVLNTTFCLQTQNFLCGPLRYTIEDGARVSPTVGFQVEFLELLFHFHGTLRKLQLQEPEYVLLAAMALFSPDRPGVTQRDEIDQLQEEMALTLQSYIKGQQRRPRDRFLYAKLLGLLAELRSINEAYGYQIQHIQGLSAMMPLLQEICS
How it was run: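 HepG2 cells stably co-transfected with hCAR and a CYP2B6-2.2kb luciferase reporter were seeded 4 h before compound addition at 15 concentrations. Cells were stimulated with 50 nM CITCO (final) for 24 h at 37 C; luciferase luminescence was then read.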

[14] = target: Nuclear receptor subfamily 1 group I member 3 (Homo sapiens) (UniProt Q14994); assay: qHTS assay to identify small molecule agonists of the constitutive androstane receptor (CAR) signaling pathway (AID 1224839);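 also: HepG2 cells stably carrying human CAR and a CYP2B6 luciferase reporter; nearly all actives have a fitted effect of over 15% in size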
How it was run: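 Readout: firefly luciferase luminescence via ONE-Glo. System: HepG2 double-stable for hCAR and CYP2B6-2.2kb. Conditions: 15-point compound titration, PK11195 at 0.75 uM final, 24 h incubation.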

[15] = qHTS assay to identify small molecule antagonists of the estrogen related receptor signaling pathway with the pleiotropic PPARgamma coactivator (PGC) from Tox21 10K library (AID 1224841; call rule not given here)
How it was run: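 PGC/ERR reporter cells were seeded at 2,000 cells/well and held 6 hours at 37 C/5% CO2 before pin-tool addition of compounds in DMSO. After 18 hours at 37 C, One-Glo was added and luminescence read after 30 minutes at room temperature.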

[16] = qHTS assay to identify small molecule agonists of the hypoxia (HIF-1) signaling pathway (AID 1224846; active = well fitted activation curve with a large enough effect in the signal ratio in the repeat runs, not every such curve was filed as active; the % refers to the signal ratio)
How it was run: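 HRE-bla ME-180 cells (beta-lactamase reporter under hypoxia response element) were plated at 2,000 cells/well in medium with 0.5% dialyzed FBS, rested 5 hrs, then given compounds in DMSO for 17 hrs at 37C, 5% CO2. Reporter induction was read with CCF4-AM FRET substrate.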

[17] = qHTS assay to identify small molecule agonists of the estrogen related receptor (ERR) signaling pathway from Tox21 library (AID 1224849; calls by dose curve; also: nearly all actives have a fitted effect of over 15% in size); conditions: ERR reporter cell line, ONE-Glo luciferase, 18 h; at 92.4 µM (top of the series) unless noted
How it was run: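 ERR reporter cell line (NTP) seeded, rested 6 h at 37 C/5% CO2, then pinned with Tox21 compounds in DMSO. After 18 h at 37 C, ONE-Glo luciferase luminescence was read following 30 min at room temperature.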

[18] = qHTS assay to identify small molecule agonists of the estrogen related receptor signaling pathway with the pleiotropic PPARgamma coactivator (PGC) from Tox21 10K library (AID 1224842); also: nearly all actives have a fitted effect of over 15% in size
How it was run: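 Luminescence from One-Glo (30 min, room temperature) measured after PGC/ERR cells had 18 h at 37 C with pinned compound (23 nL in DMSO). Cells had been seeded at 2,000 per well and pre-incubated 6 h.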

[19] = qHTS assay to identify small molecule antagonists of the estrogen related receptor (ERR) signaling pathway from Tox21 library (AID 1224848); also: nearly all actives have a fitted effect of over 50% in size
How it was run: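 Antagonist-mode screen of the Tox21 10K library in an NTP-provided ERR reporter cell line; 18 h compound exposure at 37 C, luminescence measured with ONE-Glo.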
% is scaled to controls: 0 for no effect and ±100 for the full control effect.

CCN(CC)CCNC(=O)c1cc(S(C)(=O)=O)ccc1OC
inactive: Potency [1] | Potency [2] | Potency [3] | Potency [4] | Potency [5] | Potency [6] | Potency [7] | outcome [8] | Potency [9] | Potency [10] | Potency [11] | Potency [12]

Cc1cc(O)cc2c1O[C@](C)(CCC[C@H](C)CCC[C@H](C)CCCC(C)C)CC2
inactive: Potency [1] | Potency [2] | Potency [3] | Potency [4] | Potency [13] | Potency [14] | Potency [5] | Potency [15] | Potency [6] | Potency [7] | outcome [16] | Potency [9] | activity change, positive = activation [17] 6.7% [at 42.5 µM] | Potency [10] | Potency [12]

NS(=O)(=O)c1cc(C(=O)NN2C[C@H]3[C@H]4CCC(C4)[C@H]3C2)ccc1Cl
inactive: Potency [1] | Potency [2] | Potency [3] | Potency [13] | Potency [14] | Potency [5] | Potency [15] | outcome [18] | Potency [6] | Potency [7] | outcome [8] | outcome [16] | Potency [9] | Potency [19] | activity change, positive = activation [17] -1.11% [at 42.5 µM] | Potency [10] | Potency [12]

CCCCCCCCCCCCCC=O
inactive: viability change, negative = cytotoxic [1] 1.13% [at 8.39 µM] | activity change, negative = inhibition [2] 3.28% [at 10.5 µM] | viability change, negative = cytotoxic [3] -0.0726% [at 8.39 µM] | activity, negative = inhibition [13] -13.4% [at 8.39 µM] | activation [14] -0.0217% [at 8.39 µM] | viability change, negative = cytotoxic [5] 5.18% [at 8.39 µM] | activity, negative = inhibition [15] 11.8% [at 8.39 µM] | activation [18] -0.504% [at 8.39 µM] | activation [6] 4.61% [at 8.39 µM] | activity change, negative = cytotoxicity [7] 0.368% [at 6.97 µM] | activation (H2AX phosphorylation) [8] -4.49% [at 14 µM] | activation [16] -0.206% [at 7.01 µM] | activity change, negative = cytotoxicity [9] 0.845% [at 14 µM] | activity, negative = inhibition [19] -0.715% [at 8.39 µM] | activity change, positive = activation [17] -0.514% [at 8.39 µM] | activity change, negative = cytotoxicity [10] -6.68% [at 6.97 µM] | activity change, negative = cytotoxic [11] 5.71% [at 6.97 µM] | cytotoxicity [12] -4.46% [at 6.97 µM]

CC(=O)OCC(CCn1cnc2cnc(N)nc21)COC(C)=O
inactive: Potency [1] | Potency [2] | Potency [3] | Potency [4] | Potency [5] | Potency [6] | Potency [7] | outcome [8] | outcome [16] | Potency [9] | Potency [10] | Potency [11] | Potency [12]

COCCCOCCCOC
inactive: Potency [1] | Potency [2] | Potency [3] | Potency [4] | Potency [13] | Potency [14] | Potency [5] | Potency [15] | Potency [6] | outcome [8] | outcome [16] | Potency [9] | Potency [19] | Potency [10] | Potency [11] | Potency [12]
